Screening data as filed in PubChem.
Only some compounds are listed: those with a hit (about 1.6% of all), similar ones and a draw of the others.
KCNQ2 block – blocks the rat KCNQ2 potassium channel; B-score at 10 µM; O88943; 310,000 compounds, 1.1% hits; CHO-K1 KCNQ2, FluxOR thallium flux, 20 min; active compounds read low; AID 2156;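 active = fluorescence ratio B-score at most minus 3 library SDs, with starting brightness B-score within 2 library SDs, cut at about -5.5 in these data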
Target sequence (O88943 whole entry, looked up): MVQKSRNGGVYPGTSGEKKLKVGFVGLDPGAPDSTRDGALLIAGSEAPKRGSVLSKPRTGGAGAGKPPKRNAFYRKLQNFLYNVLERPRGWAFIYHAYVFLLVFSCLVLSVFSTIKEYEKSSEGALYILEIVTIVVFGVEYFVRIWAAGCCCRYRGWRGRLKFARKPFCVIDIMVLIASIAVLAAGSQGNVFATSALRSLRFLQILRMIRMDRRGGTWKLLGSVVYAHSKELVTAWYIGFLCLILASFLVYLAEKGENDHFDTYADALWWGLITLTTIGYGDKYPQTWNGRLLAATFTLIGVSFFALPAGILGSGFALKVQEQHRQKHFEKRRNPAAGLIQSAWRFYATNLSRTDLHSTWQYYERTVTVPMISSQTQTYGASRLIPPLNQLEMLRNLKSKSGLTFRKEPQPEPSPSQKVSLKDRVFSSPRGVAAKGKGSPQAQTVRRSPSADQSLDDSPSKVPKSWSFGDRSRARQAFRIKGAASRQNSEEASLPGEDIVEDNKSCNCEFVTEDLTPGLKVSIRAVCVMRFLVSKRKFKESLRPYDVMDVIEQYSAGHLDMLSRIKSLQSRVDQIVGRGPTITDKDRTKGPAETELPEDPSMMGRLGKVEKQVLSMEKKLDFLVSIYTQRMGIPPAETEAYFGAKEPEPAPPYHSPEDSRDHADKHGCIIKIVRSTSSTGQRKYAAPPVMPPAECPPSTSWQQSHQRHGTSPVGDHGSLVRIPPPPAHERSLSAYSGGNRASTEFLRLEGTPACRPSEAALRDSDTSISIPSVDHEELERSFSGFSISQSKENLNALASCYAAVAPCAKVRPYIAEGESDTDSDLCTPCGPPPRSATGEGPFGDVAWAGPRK
KCNQ2 enhance – potentiators of rat KCNQ2 potassium channel; O88943; CHO-K1 KCNQ2, FluxOR thallium flux fluorescence; active compounds read high; B-score at 10 µM; 310,000 compounds, 0.54% hits; AID 2239;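 active = fluorescence ratio B-score at least 3 SD of library B-scores, with initial fluorescence B-score within 3 of them, cut at about 5.3 in these data; same plate scores as AID 2156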;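 note: B-score of peak minus minimum over baseline fluorescence ratio after K+ and Tl+ stimulus; positive B-score means potentiation of KCNQ2 with more thallium influx and brighter signal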
Kir21 conf inh – confirmation of mouse Kir2.1 potassium channel inhibitors | shares compounds with KCNQ2 enhance | Tl flux remaining, % of negative control (active compounds read low), % at 10 µM | Kir2.1-expressing cells, FluxOR thallium flux fluorescence; active compounds read low | AID 2032 | 2,300 compounds, 41% hits;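 active = Primary-screen hit whose thallium flux fell at least 3 control SD below untreated wells in both duplicates, with normal baseline fluorescence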;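 note: 0% = blank wells without stimulus and 100% = stimulated no-compound controls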
HEK293 ctr – alters thallium flux in parental HEK293 cells, Kir2.1 counter-screen. FluxOR signal as % of negative control (100 = no effect), % at 10 µM. AID 2105. 2,300 compounds, 19% hits. shares compounds with KCNQ2 enhance. FluxOR thallium flux fluorescence; 0% = unstimulated blank wells;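 active = dye signal at least 3 control SD above or below untreated wells in both duplicates, raw fluorescence within 3, either direction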;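 note: percent is based on the flux ratio of peak minus minimum fluorescence over baseline F0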
CHO-K1 Tl ctr – counter-screen for KCNQ2 potentiators: effect in parental CHO-K1 cells | shares compounds with KCNQ2 enhance | 1,200 compounds, 43% hits | FluxOR thallium flux fluorescence; zero = vehicle mean+3SD, 100% = vehicle-minus-blank window | activity increase over 3SD of controls, % at 10 µM | AID 2282;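 active = signal rise of at least 3 SD above the untreated control mean, in both duplicate wells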;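 note: counter screen of KCNQ2 potentiator hits so any rise reflects channel-independent effects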
KCNQ1 sel pot – human KCNQ1 counter-target activity of KCNQ2 potentiators | activation over 3SD threshold, % at 10 µM | 1,200 compounds, 28% hits | CHO KCNQ1 stable, FluxOR thallium flux fluorescence; beyond 3SD, as % of vehicle-control signal | shares compounds with KCNQ2 enhance;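 active = fluorescence ratio rise of at least 3 SD of vehicle wells above their mean, in both replicate wells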;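 note: 0% = vehicle mean plus 3 SD and 100% = vehicle minus unstimulated blank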
KCNQ2 pot conf – rat KCNQ2 channel potentiator confirmation; shares compounds with KCNQ2 enhance; CHO-KCNQ2 cells, FluxOR thallium flux fluorescence; potentiation, less the hit threshold, % at 10 µM; 1,200 compounds, 68% hits; AID 2287;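 active = fluorescence ratio rising 3 SD or more over the vehicle control mean in both replicates, plus primary screen hit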;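 note: peak minus minimum thallium fluorescence divided by baseline after K/Tl stimulus; 0% = vehicle mean plus 3 SD and 100% = vehicle minus unstimulated blank difference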
Kir2-1 sel – tests whether KCNQ2 potentiators also affect mouse Kir2.1; shares compounds with KCNQ2 enhance; HEK293 Kir2.1, FluxOR thallium flux fluorescence; activity over 3SD threshold, % at 10 µM; 1,200 compounds, 2% hits;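 active = fluorescence ratio rise of at least 3 SD above the vehicle-control mean, seen in both replicates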;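 note: 0% = vehicle mean plus 3 SD and 100% = vehicle minus no-stimulus blank window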
KCNQ2 W236L MoA – KCNQ2 potentiators acting on retigabine-insensitive rat KCNQ2 W236L mutant; CHO KCNQ2-W236L, automated patch clamp current; AID 2558; shares compounds with KCNQ2 enhance; current increase over 3SD of negative controls (%), active compounds read high, % at 25 µM; 940 compounds, 10% hits;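 active = current increase at least 3 SD of the untreated controls above them in both duplicate recordings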
* marks the source's active call; other numbers are inactive results; i = inactive; . = no result given.

SMILES | KCNQ2 block | KCNQ2 enhance | Kir21 conf inh | HEK293 ctr | others
CCOC(=O)C(=O)N(Nc1ccc(C)cc1)c1ccc(C)cc1 | i | . | . | .
COc1cc(NC(=O)CN2C(=O)CSc3ccc(S(=O)(=O)N4CCCC4)cc32)cc(OC)c1 | i | . | . | .
CCn1c(=S)[nH]c2scc(-c3cccs3)c2c1=O | i | 18* | i | 508%* | CHO-K1 Tl ctr=3.7*;KCNQ1 sel pot=-18;KCNQ2 pot conf=94*;Kir2-1 sel=1.6*;KCNQ2 W236L MoA=i
CCC(=O)Oc1ccc(C2NC(=O)c3ccccc3O2)cc1OC (centres undefined) | i | 0.32 | . | .
COc1ccc(CCNC(=O)c2ccc3nc(N4CCCCC4)sc3c2)cc1OC | i | . | . | .
COc1cccc(-n2c(SCC(=O)NCC3CCCO3)nc3c(c2=O)SCC3)c1 (centres undefined) | i | 0.03 | . | .
O=C(Nc1ccc(Cl)cc1)C(Cl)C(=O)c1ccccc1 (centres undefined) | i | 0.25 | 70%* | i
COc1c(C(=O)NNC(=O)c2ccccc2Cl)csc1Br | i | . | . | .
CC(C)c1ccc(NC(=O)N2CCN(S(=O)(=O)c3ccccc3)CC2)cc1 | i | 7.3* | . | . | CHO-K1 Tl ctr=-15;KCNQ1 sel pot=-20;KCNQ2 pot conf=-6;Kir2-1 sel=-51;KCNQ2 W236L MoA=i
Cc1cccc(CCNC(=O)COc2cc(=O)n(C)c3ccccc23)c1 | i | . | . | .
COc1ccc(CCNc2ncnc3[nH]ncc23)cc1OC | i | . | . | .
COc1ccccc1C(=O)NC(=O)COC(=O)c1ncc(Cl)c(Cl)c1Cl | i | . | . | .
Cc1onc(-c2ccccc2Cl)c1C(=O)OCC(=O)Nc1ccc2c(c1)OCO2 | i | 8* | i | i | CHO-K1 Tl ctr=3.4*;KCNQ1 sel pot=0.5*;KCNQ2 pot conf=-14;Kir2-1 sel=-37;KCNQ2 W236L MoA=i
COc1ccc([N+](=O)[O-])cc1NC(=O)CSCc1ccccc1C | i | 1.5 | . | .
N/C(=N\OC(=O)c1ccccc1Cl)c1ccccc1 | i | . | . | .
CCOC(=O)c1sc(Nc2nc3c(OC)cccc3s2)nc1C | i | 0.13 | . | .
CCc1ccc(N(CC(=O)NC(C)(C)C)C(=O)CCC(=O)Nc2ccccn2)cc1 | i | 0.07 | . | .
Cc1noc(C)c1COc1ccccc1C(=O)NC1CCC(C)CC1 (centres undefined) | i | 0.1 | . | .
COc1ccc(NC(=O)C(=O)c2cn(CC(=O)N3CCCC3)c3ccccc23)cc1 | i | 0.48 | . | .
CN(C)S(=O)(=O)c1cc([N+](=O)[O-])ccc1N1CCCCCC1 | i | . | . | .
CC(=O)NNc1nc2ccccc2s1 | i | 0.39 | . | .
Cc1c(N(C)S(=O)(=O)c2cc(C(=O)N3CCCC3)ccc2Cl)c(=O)n(-c2ccccc2)n1C | i | . | . | .
CN(c1ccc(F)cc1)S(=O)(=O)c1ccc(Cl)c(C(=O)OCC(=O)NCc2ccco2)c1 | i | 8.8* | i | i | CHO-K1 Tl ctr=15*;KCNQ1 sel pot=-14;KCNQ2 pot conf=24*;Kir2-1 sel=-40;KCNQ2 W236L MoA=i
CC[n+]1c(/C=C/c2ccc(OC(C)=O)c(OC)c2)ccc2ccccc21 | i | . | . | .
Cc1nn(C)c(C(=O)NC(=S)Nc2ccc([N+](=O)[O-])cc2)c1Cl | i | 8.4* | i | 132%* | CHO-K1 Tl ctr=-19;KCNQ1 sel pot=-9;KCNQ2 pot conf=0.7*;Kir2-1 sel=-28;KCNQ2 W236L MoA=i
SMILES | KCNQ2 block | KCNQ2 enhance | Kir21 conf inh | HEK293 ctr | others
Cc1c(N=NC2=C(O)CC(C)(C)CC2=O)cc2c(c1[N+](=O)[O-])C(C)(C)CC2(C)C | i | 6.7* | i | i | CHO-K1 Tl ctr=42*;KCNQ1 sel pot=-11;KCNQ2 pot conf=0;Kir2-1 sel=-31;KCNQ2 W236L MoA=i
CC(C)CC(=O)NC(=S)Nc1cc(C(F)(F)F)ccc1N1CCOCC1 | i | . | . | .
O=C(NCCC(=O)N1CCc2ccccc21)c1ccccc1Cl | i | . | . | .
COc1ccc(OCC(=O)Nn2c(-c3cccc(OC)c3)nc3ccccc3c2=O)cc1 | i | . | . | .
COc1ccc(Cn2ccnc2SCC(=O)Nc2ccccc2F)cc1 | i | . | . | .
O=C(O)c1ccc(S(=O)(=O)N(CCc2ccccc2)Cc2ccc(Cl)cc2)cc1 | i | . | . | .
O=C(Nc1cccc(NC(=O)c2ccco2)c1)c1cccc(Br)c1 | i | 1.4 | . | .
O=c1c2cc(Br)ccc2nc(-c2ccc(Cl)cc2)n1O | i | 17* | i | 566%* | CHO-K1 Tl ctr=-8;KCNQ1 sel pot=41*;KCNQ2 pot conf=93*;Kir2-1 sel=15*;KCNQ2 W236L MoA=i
O=C(NNC(=O)c1cc2ccccc2cc1O)c1cccs1 | i | 1.2 | . | .
CC1CCN(CC(=O)Nc2ccc(N3CCCCCC3)cc2)CC1 | i | 5.9* | . | . | CHO-K1 Tl ctr=7.2*;KCNQ1 sel pot=-15;KCNQ2 pot conf=-11;Kir2-1 sel=-62
CN(C)CCNC(=O)COc1ccc(C23CC4CC(CC(C4)C2)C3)cc1 | i | . | 41%* | i
COc1ccccc1NS(=O)(=O)c1ccc(Cl)c(NC(=S)NC(=O)C2CCCC2)c1 | i | . | . | .
CCCCN(CC)C(=O)c1oc2ccc(S(=O)(=O)N3CCCC3)cc2c1C | i | . | . | .
CNCc1cc(Br)c(OCC(=O)Nc2ccccc2OC)c(OC)c1 | i | 0.95 | . | .
O=C(CSc1nnc(NC(=O)c2c(F)cccc2F)s1)NC1CCCCC1 | i | 0.9 | . | .
O=C(O)c1cccc(NN=C2c3ccccc3-c3ccccc32)c1 | i | . | . | .
CSc1ccc(-c2sc(Nc3ccccc3)n[n+]2-c2ccccc2)cc1 | i | . | . | .
COC(=O)c1cccc(CSc2nnc(-c3ccco3)n2-c2ccccc2)c1 | i | . | 58%* | 68%*
CCCCn1c(NC(=O)c2ccc(F)cc2)c(C#N)c2nc3ccccc3nc21 | i | 5.7* | i | 66%* | CHO-K1 Tl ctr=103*;KCNQ1 sel pot=-8;KCNQ2 pot conf=-4;Kir2-1 sel=-38;KCNQ2 W236L MoA=i
CCc1ccc(C(C)NC(=S)NC2CCCCC2)cc1 (centres undefined) | i | 20* | i | i | CHO-K1 Tl ctr=15*;KCNQ1 sel pot=7.8*;KCNQ2 pot conf=72*;Kir2-1 sel=-50;KCNQ2 W236L MoA=i
COC(=O)CSc1nc2c(c(-c3ccco3)c1C#N)CCCC2 | i | 11* | i | i | CHO-K1 Tl ctr=7.8*;KCNQ1 sel pot=-35;KCNQ2 pot conf=28*;Kir2-1 sel=-36;KCNQ2 W236L MoA=i
O=C(CC(c1ccco1)C1CCCCC1=O)c1ccccc1 (centres undefined) | i | . | . | .
O=[N+]([O-])c1ccc(Oc2ccc(S(=O)(=O)N3CCOCC3)cn2)cc1 | i | 0.1 | . | .
COc1ccc(CN2C(=O)CN=C2Nc2cc(C)ccc2C)cc1 | i | 15* | i | i | CHO-K1 Tl ctr=0.6*;KCNQ1 sel pot=9.2*;KCNQ2 pot conf=-33;Kir2-1 sel=-41
Cc1ccc(S(=O)(=O)N/N=C\c2ccc3c(c2)OCO3)c(C)c1 | i | . | . | .
